Reference: ChEMBL document CHEMBL5308504, “Tm Shift (DSF) assay results for EUbOPEN Chemogenomics Library” (2023)
Values joined by “and” are separate entries in the source; they are usually repeats but may differ in a detail not shown here. Equal values may be shown once.

target: Glycogen synthase kinase-3 beta (Homo sapiens) (UniProt P49841); settings: Compound concentration 20.0 uM, Protein concentration 2.0 uM, Result type QC Liability
Sequence (P49841 whole entry, looked up): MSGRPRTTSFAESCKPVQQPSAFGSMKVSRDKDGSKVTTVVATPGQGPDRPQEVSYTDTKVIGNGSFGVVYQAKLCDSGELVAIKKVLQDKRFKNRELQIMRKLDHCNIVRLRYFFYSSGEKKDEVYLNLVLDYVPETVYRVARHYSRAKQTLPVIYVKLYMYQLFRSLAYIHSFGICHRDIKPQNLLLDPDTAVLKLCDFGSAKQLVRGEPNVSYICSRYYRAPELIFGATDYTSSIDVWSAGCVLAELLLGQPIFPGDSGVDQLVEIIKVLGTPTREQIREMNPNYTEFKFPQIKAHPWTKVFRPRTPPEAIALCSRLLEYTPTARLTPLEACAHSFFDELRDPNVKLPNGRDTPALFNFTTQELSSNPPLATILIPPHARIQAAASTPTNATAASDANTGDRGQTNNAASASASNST

Row | SMILES | ΔTm
1 | O=C1Nc2ccc(I)cc2/C1=C/c1cc(Br)c(O)c(Br)c1 | -1.46 °C
2 | Cc1cc2ncnn2cc1Nc1ncc2c(n1)n(C1CCOCC1)c(=O)n2C | 1.17 °C
3 | CNc1oc(-c2cccc3ccccc23)nc1C#N | 0.49 °C
4 | COc1ccc(CSc2nnc(-c3ccc4ncsc4c3)o2)cc1C(F)(F)F | -9.01 °C
5 | CC(C)C(=O)N1CCC(c2cn(C)c3ncc(NC(=O)c4cccc(C#N)c4)c(C(F)(F)F)c23)CC1 | -0.4 °C
6 | COCCN1CCN(CCn2ccc(Nc3ncc4c(n3)-c3c(nn(C)c3-c3ccccc3)C[C@H]4C)n2)CC1 | 0.86 °C
7 | N#C/C(=C\c1ccc(O)c(O)c1)C(=O)OCCc1cccs1 | 0.01 °C
8 | CC(=O)N(CCN(C)C)c1ccc(N/C(=C2\C(=O)Nc3cc(Cl)ccc32)c2ccccc2)cn1 | 11.3 °C
9 | Cc1nc(-c2ccc(C(F)(F)F)cc2)sc1C(=O)NCc1ccc(OC(C)(C)C(=O)O)cc1 | -0.64 °C
10 | CC(C)N(CCCCOCC(=O)O)c1cnc(-c2ccccc2)c(-c2ccccc2)n1 | 0.74 °C
11 | FC(F)c1cncc(-c2ccc3ncc4nnc(C5=CCCOCC5)n4c3c2)c1 | 2.58 °C
12 | CC(C)c1cnc(NC(=O)Cc2ccccc2)s1 | 3.64 °C
13 | CCCCOc1c(C(=O)c2c(F)cc(C)cc2F)c[nH]c2nncc1-2 | 0.42 °C
14 | CCN1C(=O)c2cc(C)ccc2N(C)c2ncccc21 | -0.36 °C
15 | CCOCCn1cc(C(=O)Nc2ccc(-n3nc(-c4cccnc4)cc3C(F)(F)F)cn2)ccc1=O | -0.71 °C
16 | CC#CCC(C)[C@H](O)/C=C/[C@@H]1[C@H]2C/C(=C/CCCC(=O)O)C[C@H]2C[C@H]1O (stereo partly drawn) | -0.77 °C
17 | COc1ccc(S(=O)(=O)N2CCOCC2)cc1Nc1ccc2c(n1)N(C1CCOCC1)[C@H](C)C(=O)N2C | -0.48 °C
18 | CC1CN(CC(=O)N2CC(C)(C)c3nc(CO)c(Cc4ccc(F)cc4)cc32)C(CN2CCOCC2C)CN1 (stereo not drawn) | -1.07 °C
19 | O=C(O)CCCc1cc2cc(Cl)ccc2n1S(=O)(=O)c1ccc2ncsc2c1 | -2.46 °C
20 | O=S(=O)(Nc1ccc(C(O)(C(F)(F)F)C(F)(F)F)cc1)c1cccs1 | -0.54 °C

Row | SMILES | ΔTm
21 | COC(=O)Nc1nc2c(s1)-c1c(c(-c3cccnc3)nn1-c1ccc(C3(N(C)C)CC3)cc1)CC2 | -0.71 °C
22 | COc1ccccc1S(=O)(=O)Nc1ccc2c(c1)CN(C)C(=O)N2 | -0.57 °C
23 | CC(C)(C)OC(=O)CN(Cc1ccc(Cl)cc1)Cc1ccc([N+](=O)[O-])s1 | -0.54 °C
24 | COc1c(OCCCN2CCOCC2)ccc2c1N=C(NC(=O)c1cnc(N)nc1)N1CCN=C21 | -1.01 °C
25 | COCCc1ccc(-c2c(C)nc3c(N4CCOCC4)ccnn23)cn1 | -0.61 °C
26 | COc1cc(OC)cc(-c2cc3cnc(N)nc3nc2NC(=O)NC(C)(C)C)c1 | -0.48 °C and 0.1 °C
27 | COCCNC1CCC(Nc2cc(-c3csc(NCC4(C#N)CCOCC4)n3)c(Cl)cn2)CC1 (stereo not drawn) | 6.51 °C
28 | Cc1cc(-c2ccnc(Nc3cnn(C)c3)n2)ccc1CNC(=O)N1CC(OC(C)C)C1 | 0.38 °C
29 | COCCCS(=O)(=O)c1cc(C)c(-c2ccc(F)c3c2CC[C@H]3Oc2ccc3c(c2)OC[C@H]3CC(=O)O)c(C)c1 | 0 °C
30 | COc1cc2nc([C@@H]3CCCS(=O)(=O)C3)n(C)c2cc1NC(=O)c1cccc(C(C)(F)F)n1 | -1.39 °C
31 | CN1C(=O)Cc2ccc(-c3ccc(C[C@@H](C#N)NC(=O)[C@@H]4N[C@H]5CC[C@@H]4C5)c(F)c3)cc21 | -0.31 °C
32 | CCN(C(=O)c1cc(F)ccc1Oc1cncnc1N1CC2(CCN(C[C@H]3CC[C@H](NS(=O)(=O)CC)CC3)CC2)C1)C(C)C | -0.47 °C
33 | CC(C)(C)c1cc(NC(=O)c2csc(Nc3ccccn3)n2)no1 | 0.22 °C
34 | O=C(Nc1cccc(C(F)(F)F)c1)c1cccc(-n2cc(-c3ccco3)nn2)c1 | -7.24 °C
35 | CNC(=O)c1ccc2c(c1)ncn2-c1ccc(CC(=O)OC(C)(C)C)cc1 | -0.5 °C
36 | CNC(=O)c1cc(C(=O)N[C@H]2[C@@H]3COC[C@@H]32)cc2c1O[C@H](CF)[C@H]2c1ccccc1 | -0.78 °C
37 | CN(C)c1ccc(-c2cc3ncccc3c(OCCCCO)n2)cc1 | 0.13 °C
38 | O=C(NC[C@@H]1[C@H]2CN(C(=O)OCc3cc(C(F)(F)F)cc(C(F)(F)F)c3)C[C@@H]12)c1ccc2[nH]nnc2c1 | -10.5 °C
39 | COc1cc(-c2cncc(-c3ccc(N4CCN(C(C)C)CC4)cc3)c2C)cc(F)c1C(N)=O | 1.06 °C

target: Mitogen-activated protein kinase 1 (Homo sapiens) (UniProt P28482); settings: Compound concentration 20.0 uM, Protein concentration 2.0 uM, Result type QC Liability
Sequence (P28482 whole entry): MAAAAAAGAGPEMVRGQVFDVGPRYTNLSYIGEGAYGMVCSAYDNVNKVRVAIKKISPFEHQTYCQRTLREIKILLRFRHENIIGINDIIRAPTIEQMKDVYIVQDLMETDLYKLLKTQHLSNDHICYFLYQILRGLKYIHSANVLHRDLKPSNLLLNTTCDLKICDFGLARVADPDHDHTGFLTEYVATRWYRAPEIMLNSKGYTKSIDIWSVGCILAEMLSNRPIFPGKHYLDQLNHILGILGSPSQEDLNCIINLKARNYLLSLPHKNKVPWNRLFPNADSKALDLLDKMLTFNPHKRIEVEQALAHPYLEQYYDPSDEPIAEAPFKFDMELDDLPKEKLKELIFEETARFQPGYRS

Row | SMILES | ΔTm
40 | O=C1Nc2ccc(I)cc2/C1=C/c1cc(Br)c(O)c(Br)c1 | 0.48 °C
41 | Cc1cc2ncnn2cc1Nc1ncc2c(n1)n(C1CCOCC1)c(=O)n2C | 1.17 °C
42 | CNc1oc(-c2cccc3ccccc23)nc1C#N | 0.02 °C
43 | COc1ccc(CSc2nnc(-c3ccc4ncsc4c3)o2)cc1C(F)(F)F | -8.68 °C
44 | CC(C)C(=O)N1CCC(c2cn(C)c3ncc(NC(=O)c4cccc(C#N)c4)c(C(F)(F)F)c23)CC1 | 0.36 °C
45 | COCCN1CCN(CCn2ccc(Nc3ncc4c(n3)-c3c(nn(C)c3-c3ccccc3)C[C@H]4C)n2)CC1 | 1.18 °C
46 | N#C/C(=C\c1ccc(O)c(O)c1)C(=O)OCCc1cccs1 | 0.37 °C
47 | CC(=O)N(CCN(C)C)c1ccc(N/C(=C2\C(=O)Nc3cc(Cl)ccc32)c2ccccc2)cn1 | 0.38 °C
48 | Cc1nc(-c2ccc(C(F)(F)F)cc2)sc1C(=O)NCc1ccc(OC(C)(C)C(=O)O)cc1 | 0.34 °C
49 | CC(C)N(CCCCOCC(=O)O)c1cnc(-c2ccccc2)c(-c2ccccc2)n1 | -0.32 °C
50 | FC(F)c1cncc(-c2ccc3ncc4nnc(C5=CCCOCC5)n4c3c2)c1 | 0.41 °C
51 | CC(C)c1cnc(NC(=O)Cc2ccccc2)s1 | 0.91 °C
52 | CCCCOc1c(C(=O)c2c(F)cc(C)cc2F)c[nH]c2nncc1-2 | 0.05 °C
53 | CCN1C(=O)c2cc(C)ccc2N(C)c2ncccc21 | 0.23 °C
54 | CCOCCn1cc(C(=O)Nc2ccc(-n3nc(-c4cccnc4)cc3C(F)(F)F)cn2)ccc1=O | -0.58 °C
55 | CC#CCC(C)[C@H](O)/C=C/[C@@H]1[C@H]2C/C(=C/CCCC(=O)O)C[C@H]2C[C@H]1O (stereo partly drawn) | 0.12 °C
56 | COc1ccc(S(=O)(=O)N2CCOCC2)cc1Nc1ccc2c(n1)N(C1CCOCC1)[C@H](C)C(=O)N2C | -0.88 °C
57 | CC1CN(CC(=O)N2CC(C)(C)c3nc(CO)c(Cc4ccc(F)cc4)cc32)C(CN2CCOCC2C)CN1 (stereo not drawn) | 0.17 °C
58 | O=C(O)CCCc1cc2cc(Cl)ccc2n1S(=O)(=O)c1ccc2ncsc2c1 | 0.26 °C
59 | O=S(=O)(Nc1ccc(C(O)(C(F)(F)F)C(F)(F)F)cc1)c1cccs1 | 1.04 °C

Row | SMILES | ΔTm
60 | COC(=O)Nc1nc2c(s1)-c1c(c(-c3cccnc3)nn1-c1ccc(C3(N(C)C)CC3)cc1)CC2 | 0.36 °C
61 | COc1ccccc1S(=O)(=O)Nc1ccc2c(c1)CN(C)C(=O)N2 | 0.21 °C
62 | CC(C)(C)OC(=O)CN(Cc1ccc(Cl)cc1)Cc1ccc([N+](=O)[O-])s1 | 0.12 °C
63 | COc1c(OCCCN2CCOCC2)ccc2c1N=C(NC(=O)c1cnc(N)nc1)N1CCN=C21 | 0.14 °C
64 | COCCc1ccc(-c2c(C)nc3c(N4CCOCC4)ccnn23)cn1 | 0.69 °C
65 | COc1cc(OC)cc(-c2cc3cnc(N)nc3nc2NC(=O)NC(C)(C)C)c1 | 0.47 °C and 0.55 °C
66 | COCCNC1CCC(Nc2cc(-c3csc(NCC4(C#N)CCOCC4)n3)c(Cl)cn2)CC1 (stereo not drawn) | 0.43 °C
67 | Cc1cc(-c2ccnc(Nc3cnn(C)c3)n2)ccc1CNC(=O)N1CC(OC(C)C)C1 | 0.39 °C
68 | COCCCS(=O)(=O)c1cc(C)c(-c2ccc(F)c3c2CC[C@H]3Oc2ccc3c(c2)OC[C@H]3CC(=O)O)c(C)c1 | 0 °C
69 | COc1cc2nc([C@@H]3CCCS(=O)(=O)C3)n(C)c2cc1NC(=O)c1cccc(C(C)(F)F)n1 | 0.05 °C
70 | CN1C(=O)Cc2ccc(-c3ccc(C[C@@H](C#N)NC(=O)[C@@H]4N[C@H]5CC[C@@H]4C5)c(F)c3)cc21 | -0.2 °C
71 | CCN(C(=O)c1cc(F)ccc1Oc1cncnc1N1CC2(CCN(C[C@H]3CC[C@H](NS(=O)(=O)CC)CC3)CC2)C1)C(C)C | 0.35 °C
72 | CC(C)(C)c1cc(NC(=O)c2csc(Nc3ccccn3)n2)no1 | 0.57 °C
73 | O=C(Nc1cccc(C(F)(F)F)c1)c1cccc(-n2cc(-c3ccco3)nn2)c1 | -10.6 °C
74 | CNC(=O)c1ccc2c(c1)ncn2-c1ccc(CC(=O)OC(C)(C)C)cc1 | 0.2 °C
75 | CNC(=O)c1cc(C(=O)N[C@H]2[C@@H]3COC[C@@H]32)cc2c1O[C@H](CF)[C@H]2c1ccccc1 | 0.3 °C
76 | CN(C)c1ccc(-c2cc3ncccc3c(OCCCCO)n2)cc1 | 0.3 °C
77 | O=C(NC[C@@H]1[C@H]2CN(C(=O)OCc3cc(C(F)(F)F)cc(C(F)(F)F)c3)C[C@@H]12)c1ccc2[nH]nnc2c1 | -10.3 °C
78 | COc1cc(-c2cncc(-c3ccc(N4CCN(C(C)C)CC4)cc3)c2C)cc(F)c1C(N)=O | 0.21 °C
